Source: the antibiotic and cytotoxicity screens of Wong et al. (2023)
Among all 39,000 compounds or so, about 3,300 (8.5%) were called active. The sample holds actives, similar compounds and a random draw of the others, so the mix is not that of the screen.

System: HepG2
Assay: cytotoxicity call (relative viability < 0.9)
Details: 10 µM

Row | Structure (SMILES) | cytotoxicity call
1 | C[C@@H]1CN([C@@H](C)CO)C(=O)c2c(c3ccccc3n2C)-c2ccccc2CO[C@@H]1CN(C)CC1CCCCC1 | active
2 | COc1cc(/C=C/C(=O)NCCCNC(=O)/C=C/c2cc(OC)c(OC)c(OC)c2)cc(OC)c1OC | inactive
3 | C[C@H]1CN([C@@H](C)CO)C(=O)Cc2cc(NC(=O)Nc3cccc4ccccc34)ccc2O[C@@H]1CN(C)Cc1ccccc1 | inactive
4 | CCCN(C)C[C@@H]1OCCCC[C@@H](C)Oc2ccc(NS(=O)(=O)c3cn(C)cn3)cc2C(=O)N([C@H](C)CO)C[C@@H]1C | inactive
5 | C[C@H](CO)N1C[C@H](C)[C@H](CN(C)S(=O)(=O)c2ccc(C#N)cc2)Oc2ncc(-c3ccc(F)cc3)cc2C1=O | inactive
6 | CCOC(=O)C(C#N)C1=NCCC1 (stereo not given) | inactive
7 | COc1ccc(S(=O)(=O)Nc2ccc3c(c2)C(=O)N([C@@H](C)CO)C[C@@H](C)[C@H](CN(C)S(=O)(=O)c2ccccc2)O3)cc1 | inactive
8 | C[C@@H]1CCCCO[C@H](CN(C)C(=O)Nc2cccc3ccccc23)[C@H](C)CN([C@H](C)CO)C(=O)c2cc(NC(=O)C3CCCCC3)ccc2O1 | active
9 | O=C(O)CCN=C1NC(=O)CS1 | active
10 | COC(=O)C1=C(C)NC(C)=C(C(=O)OCCN2CCN(C(c3ccccc3)c3ccccc3)CC2)C1c1cccc([N+](=O)[O-])c1 (stereo not given) | active
11 | C[C@@H]1CCCCO[C@@H](CN(C)C(=O)c2ccccc2)[C@H](C)CN([C@@H](C)CO)C(=O)c2cc(NC(=O)Nc3ccc(F)cc3)ccc2O1 | inactive
12 | C[C@@H]1CN([C@H](C)CO)C(=O)c2cc(NS(=O)(=O)c3cn(C)cn3)ccc2O[C@H]1CN(C)Cc1ccc(C(=O)O)cc1 | inactive
13 | COc1ccccc1C#Cc1cnc2c(c1)C(=O)N([C@@H](C)CO)C[C@H](C)[C@@H](CN(C)C(=O)CN(C)C)O2 | inactive
14 | C[C@@H]1CN([C@@H](C)CO)C(=O)c2cc(NS(=O)(=O)c3ccc(F)cc3)ccc2O[C@@H](C)CCCCO[C@@H]1CN(C)CC1CCCCC1 | inactive
15 | CNCc1cccc2ccccc12 | inactive
16 | C[C@@H]1CN([C@H](C)CO)C(=O)c2cc(NC(=O)c3ccccc3)ccc2O[C@@H](C)CCCCO[C@@H]1CN(C)Cc1ccc2c(c1)OCO2 | active
17 | C[C@H](O)C#Cc1cnc2c(c1)C(=O)N([C@H](C)CO)C[C@@H](C)[C@H](CN(C)Cc1cncnc1)O2 | inactive
18 | O=c1cc(-c2ccccc2)ss1 | inactive
19 | COc1ccccc1CNC(=O)C[C@@H]1C[C@@H]2c3cc(NC(=O)c4ccc5c(c4)OCO5)ccc3O[C@@H]2[C@@H](CO)O1 | inactive
20 | COc1ccc(CN(C)C[C@@H]2OCCCC[C@H](C)Oc3ccc(NC(=O)Nc4ccc5c(c4)OCO5)cc3C(=O)N([C@H](C)CO)C[C@H]2C)cc1 | inactive
21 | CCS(=O)(=O)NCC[C@H]1CC[C@H](NS(=O)(=O)c2cccc(F)c2)[C@@H](CO)O1 | inactive
22 | CC(=O)N1CCN(c2ccnc3c2c(=O)n(CC(=O)NC(C)(C)C)c(=O)n3C)CC1 | inactive

Row | Structure (SMILES) | cytotoxicity call
23 | COc1cc(Nc2ncc3c(n2)-c2ccc(Cl)cc2C(c2c(F)cccc2OC)=NC3)ccc1C(=O)O | active
24 | COc1ccc(NC(=O)N(C)C[C@@H]2OCCCC[C@@H](C)Oc3ccc(NS(=O)(=O)c4cccs4)cc3C(=O)N([C@@H](C)CO)C[C@H]2C)cc1 | inactive
25 | O=C(C[C@@H]1C[C@@H]2c3cc(NC(=O)NC4CCCC4)ccc3O[C@@H]2[C@H](CO)O1)NCc1ccc(-c2ccccc2)cc1 | inactive
26 | NCCCCCc1nnc(SCC(N)=O)o1 | inactive
27 | C[C@@H]1CN([C@H](C)CO)C(=O)c2cc(NS(=O)(=O)c3cccs3)ccc2O[C@@H](C)CCCCO[C@H]1CN(C)Cc1ccc(C(F)(F)F)cc1 | active
28 | C[C@](N)(Cc1ccc(O)c(O)c1)C(=O)O | active
29 | COC(=O)/C=C/C(=O)O | inactive
30 | CS(=O)(=O)N1CC[C@@H]2OCCN(C(=O)c3cccnc3)[C@@H]2C1 | inactive
31 | CC(C)(C)S(=O)N1Cc2cc(C(=O)NCc3ccc(Oc4ccccc4)cc3)nc(-c3cccc(-c4cccc(F)c4)c3)c2[C@@H]1CCO (stereo not given in full) | active
32 | C[C@H](CO)N1C[C@H](C)[C@@H](CN(C)Cc2ccc(Cl)c(Cl)c2)Oc2ccc(NC(=O)CCC(F)(F)F)cc2CC1=O | inactive
33 | COc1cc(CO)cc(I)c1O[C@H]1C=C(C(=O)NCCO)C[C@@H](NC[C@@H]2CCCO2)[C@@H]1O | inactive
34 | C[C@@H]1CN([C@@H](C)CO)C(=O)c2cc(NS(=O)(=O)c3ccc(Cl)cc3)ccc2O[C@@H](C)CCCCO[C@H]1CN(C)Cc1ccc(C(=O)O)cc1 | inactive
35 | C[C@@H]1CN([C@@H](C)CO)C(=O)c2cccc(NC(=O)Nc3ccc(F)cc3)c2O[C@@H]1CN(C)Cc1ccc(Cl)c(Cl)c1 | inactive
36 | CO[C@@H]1CN(C)C(=O)c2ccc(NS(=O)(=O)CC(F)(F)F)cc2OC[C@@H](C)N(Cc2nccs2)C[C@H]1C | inactive
37 | C[C@@H]1CCCCO[C@H](CN(C)Cc2ccc3c(c2)OCO3)[C@@H](C)CN([C@@H](C)CO)C(=O)c2cc(NC(=O)Nc3ccc(C(F)(F)F)cc3)ccc2O1 | active
38 | C[C@@H]1CN([C@H](C)CO)C(=O)c2cc(NC(=O)Cn3cnnn3)ccc2O[C@H]1CN(C)Cc1ccc(C(=O)O)cc1 | inactive
39 | C[C@H]1CN([C@@H](C)CO)C(=O)c2cccc(NC(=O)Nc3cccc4ccccc34)c2O[C@H]1CN(C)CC1CCCCC1 | inactive
40 | Cc1noc(C)c1S(=O)(=O)Nc1ccc2c(c1)C(=O)N([C@H](C)CO)C[C@@H](C)[C@@H](CN(C)C(=O)Nc1ccc(C(F)(F)F)cc1)OCCCC[C@@H](C)O2 | active
41 | O=C(N[C@H]1CC[C@H](CCn2cc(C3(O)CCCC3)nn2)O[C@@H]1CO)C1CCOCC1 | inactive
42 | C[C@H](CO)N1C[C@H](C)[C@@H](CN(C)Cc2ccc3c(c2)OCO3)OCCCC[C@H](C)Oc2ccc(NS(=O)(=O)c3ccc(Cl)cc3)cc2C1=O | inactive
43 | C[C@@H]1CN([C@@H](C)CO)C(=O)c2cc(NS(=O)(=O)c3cccs3)ccc2O[C@@H](C)CCCCO[C@@H]1CN(C)S(=O)(=O)c1cn(C)cn1 | inactive
44 | C[C@@H]1CCCCO[C@@H](CN(C)C(=O)Nc2cccc3ccccc23)[C@@H](C)CN([C@H](C)CO)C(=O)c2cc(NC(=O)c3ccccc3)ccc2O1 | inactive

Row | Structure (SMILES) | cytotoxicity call
45 | CCCNC(=O)N1C[C@@H](O)COC[C@@H]2O[C@@H](CC(=O)NCc3ccncn3)CC[C@H]21 | inactive
46 | C[C@H]1CN([C@@H](C)CO)C(=O)Cc2cc(NC(=O)c3ccncc3)ccc2O[C@@H]1CN(C)Cc1ccncc1 | inactive
47 | CC1=NCCC2c3ccc(O)cc3NC12 (stereo not given) | active
48 | COCC(=O)Nc1ccc2c(c1)C(=O)N(C)[C@@H]1CC[C@H](CC(=O)N3CCc4ccccc4C3)O[C@@H]1CO2 | inactive
49 | Cc1ccc(S(=O)(=O)N(C)C[C@@H]2Oc3ccc(NC(=O)C4CC4)cc3C(=O)N([C@@H](C)CO)C[C@H]2C)cc1 | active
50 | Cc1ccc(S(=O)(=O)N2C[C@H](O)COC[C@H]3O[C@H](CC(=O)N4CCc5ccccc5C4)CC[C@@H]32)cc1 | inactive
51 | C[C@H](CO)N1C[C@H](C)[C@H](CN(C)C(=O)Nc2ccccc2)Oc2c(NC(=O)c3ccc(-c4nccs4)cc3)cccc2C1=O | inactive
52 | COc1ccc(S(=O)(=O)Nc2cccc3c2O[C@H](CN(C)CC2CC2)[C@@H](C)CN([C@H](C)CO)C3=O)cc1 | inactive
53 | N=c1cc(N2CCCCC2)nc(N)n1OS(=O)(=O)O | inactive
54 | C[C@@H]1CN([C@@H](C)CO)C(=O)c2cc(NS(=O)(=O)c3cccs3)ccc2O[C@@H](C)CCCCO[C@@H]1CN(C)C(=O)Nc1ccc(C(F)(F)F)cc1 | inactive
55 | COCC(=O)N(C)C[C@@H]1Oc2cc(C#C[C@H](C)O)ccc2S(=O)(=O)N([C@H](C)CO)C[C@@H]1C | inactive
56 | CCC(=O)N1CCC(C(=O)O)CC1 | inactive
57 | NC(=O)CSc1nnnn1-c1cccc(O)c1 | inactive
58 | Fc1cccc(-c2csc(COc3ccccc3Cl)n2)c1 | inactive
59 | C[C@H]1CN([C@@H](C)CO)C(=O)Cc2cc(NC(=O)Nc3ccc(F)cc3)ccc2O[C@@H]1CN(C)Cc1ccc(Oc2ccccc2)cc1 | active
60 | C[C@@H]1CN([C@H](C)CO)C(=O)c2cc(NS(=O)(=O)c3ccc(F)cc3)ccc2O[C@@H](C)CCCCO[C@H]1CN(C)S(=O)(=O)c1ccc(Cl)cc1 | inactive
61 | COCCOC(=O)N1C(=O)[C@@]2(c3cc(C#CC4=CCCCC4)ccc31)[C@H](c1ccccc1OCCO)N1[C@H](c3ccccc3)[C@H](c3ccccc3)OC(=O)[C@H]1[C@@H]2C(=O)N1CCc2cc(OC)c(OC)cc2C1 | inactive
62 | CO[C@H]1CN(C)C(=O)c2cc(NC(=O)NC3CCCCC3)ccc2OC[C@H](C)N(CCc2ccccc2)C[C@@H]1C | inactive
63 | COc1ccc(NC(=O)Nc2cccc3c2O[C@H](CN(C)Cc2ccc(Cl)c(Cl)c2)[C@H](C)CN([C@@H](C)CO)C3=O)cc1 | inactive
64 | C[C@@H]1CCCCO[C@@H](CN(C)CC2CCCCC2)[C@@H](C)CN([C@@H](C)CO)C(=O)c2cc(N(C)C)ccc2O1 | inactive
